From PubChem BioAssay (EPA / NIEHS)
Records with an inconclusive call do not appear. Some structures have more than one record in an assay (separate samples or runs), and their calls can disagree. Activity calls are given as the source filed them. The calls were made as follows: active = hit-call score of the fitted dose curve at least 0.9, where 1 is the maximum; inconclusive = response in the unintended direction; inactive = score below 0.9.

Columns and labels:
[1] = target: human Protein Tyrosine Phosphatase Receptor Type C (PTPRC), PTPRC (gene 5788) (UniProt P08575); assay: NVS_ENZ_hPTPRC: NovaScreen (NVS) Enzymatic Assay for human Protein Tyrosine Phosphatase Receptor Type C (PTPRC) (AID 2283212)
Method in brief: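 Yeast-extracted human PTPRC used in a cell-free colorimetric enzyme activity read-out, 1 h after dosing. Primary screen in duplicate at 25 uM; actives rerun in concentration-response up to 50 uM, DMSO as baseline.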

[2] = target: rat Acetylcholinesterase (AChE), Ache (gene 83817) (UniProt P37136); assay: NVS_ENZ_rAChE: NovaScreen (NVS) Enzymatic Assay for rat Acetylcholinesterase (AChE) (AID 2283233)
Method in brief: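 Rat brain membrane acetylcholinesterase activity measured colorimetrically 0.33 h after compound addition, loss of signal relative to DMSO. Primary screen in duplicate at 25 uM; actives re-run as concentration-response with 50 uM top concentration.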

[3] = system: rat Monoamine Oxidase, MAO-A, Peripheral (MAOAP), gene 29253; assay: NVS_ENZ_rMAOAP: NovaScreen (NVS) Enzymatic Assay for rat Monoamine Oxidase, MAO-A, Peripheral (MAOAP) (AID 2283237)
Method in brief: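 Rat liver mitochondrial membranes served as the MAO-A source, with enzyme activity measured by radiometric scintillation counting 1.17 hours after dosing. Loss of signal was fitted against DMSO; primary screen used 25 uM in duplicate, follow-up used concentration series.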

[4] = system: rat Monoamine Oxidase, MAO-A, Central (MAOAC), gene 29253; assay: NVS_ENZ_rMAOAC: NovaScreen (NVS) Enzymatic Assay for rat Monoamine Oxidase, MAO-A, Central (MAOAC) (AID 2283243);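 also: potency refers to inhibition seen as signal drop below DMSO baseline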
Method in brief: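 Inhibition of rat brain-derived MAO-A was read by scintillation counting after 1.5 h exposure. Compounds screened first at 25 uM in duplicate, then in dose series if active.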

[5] = target: bovine Gamma-Aminobutyric Acid Type A Receptor BDZ, alpha 1 site (GABARa1), GABRA1 (gene 780973) (UniProt P08219); assay: NVS_LGIC_bGABARa1: NovaScreen (NVS) Ligand-Gated Ion Channel Assay for bovine Gamma-Aminobutyric Acid Type A Receptor BDZ, alpha 1 site (GABARa1) (AID 2283321)
Method in brief: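 Radioligand competition binding on bovine cortical membranes, 0.75 h, filter-based scintillation counting. Primary single concentration 25 uM in duplicate; actives rerun in concentration-response to 50 uM max. Loss of signal fitted versus DMSO.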

[6] = target: human Phosphatase and Tensin Homolog (PTEN), PTEN (gene 5728) (UniProt P60484); assay: NVS_ENZ_hPTEN: NovaScreen (NVS) Enzymatic Assay for human Phosphatase and Tensin Homolog (PTEN) (AID 2283203)
Method in brief: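 Cell-free recombinant human PTEN with fluorescent substrate; product separated by electrophoretic mobility shift and read by fluorescence 1 h after dosing. Primary screen in duplicate at 25 uM, actives followed in concentration series versus DMSO.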

[7] = target: Norway rat Vesicular Monoamine Transporter (VMAT2), neurotransmitter transporter, Slc18a2 (gene 25549) (UniProt Q01827); assay: NVS_TR_rVMAT2: NovaScreen (NVS) Transporter Assay for Norway rat Vesicular Monoamine Transporter (VMAT2), neurotransmitter transporter (AID 2283376);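 also: actives lower the bound radioligand signal below the DMSO level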
Method in brief: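 Radioligand displacement binding on rat forebrain tissue preparation, filter-based scintillation read-out 1 hour after dosing. Primary screen in duplicate at 25 uM, then concentration series for actives; loss of signal versus DMSO.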

[8] = target: human Raf-1 Proto-Oncogene, serine/threonine Kinase (RAF1), RAF1 (gene 5894) (UniProt P04049); assay: NVS_ENZ_hRAF1: NovaScreen (NVS) Enzymatic Assay for human Raf-1 Proto-Oncogene, serine/threonine Kinase (RAF1) (AID 2283216)
Method in brief: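 Cell-free recombinant kinase with specific fluorescent substrate, product separated by electrophoretic mobility shift; read 1 h after dosing. Primary screen at 25 uM in duplicate; hits then run in concentration-response up to 50 uM, fitted as loss of signal versus DMSO.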

[9] = target: rat Monoamine Oxidase, MAO-B, Peripheral (MAOBP), Maob (gene 25750) (UniProt P19643); assay: NVS_ENZ_rMAOBP: NovaScreen (NVS) Enzymatic Assay for rat Monoamine Oxidase, MAO-B, Peripheral (MAOBP) (AID 2283242)
[10] = target: human Protein Tyrosine Phosphatase Non-receptor Type 2 (PTPN2), PTPN2 (gene 5771) (UniProt P17706); assay: NVS_ENZ_hPTPN2: NovaScreen (NVS) Enzymatic Assay for human Protein Tyrosine Phosphatase Non-receptor Type 2 (PTPN2) (AID 2283207)
Method in brief: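 Cell-free recombinant enzyme with fluorescent substrate, product separated by electrophoretic mobility shift; read 1 h after dosing. Primary screen single concentration (25 uM) in duplicate; actives followed in concentration series; loss of signal versus DMSO.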

[11] = target: rat Monoamine Oxidase, MAO-B, Central (MAOBC), Maob (gene 25750) (UniProt P19643); assay: NVS_ENZ_rMAOBC: NovaScreen (NVS) Enzymatic Assay for rat Monoamine Oxidase, MAO-B, Central (MAOBC) (AID 2283238)
Method in brief: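 MAO-B activity in rat brain tissue preparation, cell-free, measured radiometrically by scintillation counting 1.17 h after dosing. Screened in duplicate at 25 uM; actives then in concentration-response up to 50 uM. Loss of signal versus DMSO scored.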

[12] = target: Voltage-dependent N-type calcium channel subunit alpha-1B (Rattus norvegicus) (UniProt Q02294); assay: NVS_IC_rCaChN: NovaScreen (NVS) Ion Channel Assay for rat Calcium Channel, Type N (CaChN) (AID 2283317)
[13] = target: human Neonicotinoid receptor (NNR), CHRNA2 (gene 1135) (UniProt Q15822); assay: NVS_LGIC_hNNR_NBungSens: NovaScreen (NVS) Ligand-Gated Ion Channel Assay for human Neonicotinoid receptor (NNR) (AID 2283313)
Method in brief: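 Radioligand displacement on human neuroblastoma membranes, 2 h, filter-based scintillation counting. Primary screen in duplicate at 25 uM; chemicals passing threshold (e.g. 30% inhibition) run singleton concentration-response to 50 uM; loss of binding fitted versus DMSO.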

[14] = target: rat Corticotropin Releasing Factor Receptor (CRF), Crhr1 (gene 58959) (UniProt P35353); assay: NVS_GPCR_rCRF: NovaScreen (NVS) G Protein-Coupled Receptor Assay for rat Corticotropin Releasing Factor Receptor (CRF) (AID 2283300)
Method in brief: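 Rat cortical membranes used as receptor source in a radioligand competitive displacement binding assay; scintillation read 2 h after dosing. Primary screen run in duplicate at 25 uM; loss of signal versus DMSO baseline indicates binding.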

[15] = ATG_M_32_XSP2: Attagene TRANS-FACTORIAL Multi-Species (XSP2) HepG2 Assay for M19 Transcription Factor (Internal Marker) (AID 2283826)
Method in brief: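 Transfected HepG2 (multiplexed GAL4-UAS reporters), 24 h chemical exposure, 3 nM 6-alpha-fluorotestosterone + 1.5 nM norgestrel added. RNA → oligo(dT) RT → PCR → 6-FAM primer extension → HpaI cut → CE. Fitted upward vs DMSO.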

[16] = target: rat Gamma-Aminobutyric Acid Type A Receptor BDZ, alpha 6 site (GABARa6), Gabra6 (gene 29708) (UniProt P30191); assay: NVS_LGIC_rGABARa6: NovaScreen (NVS) Ligand-Gated Ion Channel Assay for rat Gamma-Aminobutyric Acid Type A Receptor BDZ, alpha 6 site (GABARa6) (AID 2283339)
Method in brief: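 Rat cerebellar membranes; radioligand binding, filtration and scintillation counting, read 1 h after dosing. Single-concentration duplicate screen at 25 uM, then concentration-response up to 50 uM for actives; loss of signal fitted versus DMSO baseline.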

[17] = target: Bile acid receptor (Homo sapiens) (UniProt Q96RI1); assay: NVS_NR_hFXR_Agonist: NovaScreen (NVS) Nuclear Receptor Binding Assay for human Farnesoid X Receptor Agonism (FXR) (AID 2283347)
Method in brief: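 Cell-free TR-FRET binding assay with extracted human FXR protein, agonist format, read 1 h after dosing. Primary screen at 25 uM single concentration in duplicate, actives retested in concentration series; gain of signal versus DMSO.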

Chain of human Protein Tyrosine Phosphatase Receptor Type C (PTPRC), PTPRC (gene 5788) (P08575 whole entry, looked up): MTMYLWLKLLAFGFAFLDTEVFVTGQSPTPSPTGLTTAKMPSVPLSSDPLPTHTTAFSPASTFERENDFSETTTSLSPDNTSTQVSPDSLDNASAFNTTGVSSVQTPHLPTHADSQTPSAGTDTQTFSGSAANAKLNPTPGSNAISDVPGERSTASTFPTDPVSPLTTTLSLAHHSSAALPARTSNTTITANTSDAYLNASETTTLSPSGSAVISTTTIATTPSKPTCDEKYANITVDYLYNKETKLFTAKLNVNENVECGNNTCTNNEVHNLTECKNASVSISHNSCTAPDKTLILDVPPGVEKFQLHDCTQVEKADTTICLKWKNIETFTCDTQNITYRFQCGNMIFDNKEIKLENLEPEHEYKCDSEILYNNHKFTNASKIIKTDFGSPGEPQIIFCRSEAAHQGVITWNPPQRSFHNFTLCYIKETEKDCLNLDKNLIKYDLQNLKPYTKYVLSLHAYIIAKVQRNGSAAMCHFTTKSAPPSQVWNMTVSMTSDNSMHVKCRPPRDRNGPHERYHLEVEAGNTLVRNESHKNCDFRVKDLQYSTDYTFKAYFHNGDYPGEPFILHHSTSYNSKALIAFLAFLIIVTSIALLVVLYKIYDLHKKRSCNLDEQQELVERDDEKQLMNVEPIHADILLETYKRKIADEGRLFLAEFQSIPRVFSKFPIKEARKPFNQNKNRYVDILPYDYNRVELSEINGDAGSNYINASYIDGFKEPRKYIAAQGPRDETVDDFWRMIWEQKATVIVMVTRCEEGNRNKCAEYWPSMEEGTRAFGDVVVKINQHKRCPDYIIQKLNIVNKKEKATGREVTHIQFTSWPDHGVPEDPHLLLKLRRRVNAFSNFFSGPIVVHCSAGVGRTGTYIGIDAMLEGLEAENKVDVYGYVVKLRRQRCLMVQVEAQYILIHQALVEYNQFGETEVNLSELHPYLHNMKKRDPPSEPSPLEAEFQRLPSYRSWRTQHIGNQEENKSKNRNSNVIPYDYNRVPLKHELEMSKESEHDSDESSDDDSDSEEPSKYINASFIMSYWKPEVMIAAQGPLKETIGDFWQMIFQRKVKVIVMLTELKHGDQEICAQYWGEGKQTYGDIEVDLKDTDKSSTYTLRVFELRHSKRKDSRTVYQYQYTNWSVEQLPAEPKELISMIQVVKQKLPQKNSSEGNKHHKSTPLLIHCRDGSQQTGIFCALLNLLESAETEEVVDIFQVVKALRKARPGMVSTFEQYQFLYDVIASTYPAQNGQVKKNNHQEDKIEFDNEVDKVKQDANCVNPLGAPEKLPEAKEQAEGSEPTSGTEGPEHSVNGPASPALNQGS
Chain of Norway rat Vesicular Monoamine Transporter (VMAT2), neurotransmitter transporter, Slc18a2 (gene 25549) (Q01827 whole entry, looked up): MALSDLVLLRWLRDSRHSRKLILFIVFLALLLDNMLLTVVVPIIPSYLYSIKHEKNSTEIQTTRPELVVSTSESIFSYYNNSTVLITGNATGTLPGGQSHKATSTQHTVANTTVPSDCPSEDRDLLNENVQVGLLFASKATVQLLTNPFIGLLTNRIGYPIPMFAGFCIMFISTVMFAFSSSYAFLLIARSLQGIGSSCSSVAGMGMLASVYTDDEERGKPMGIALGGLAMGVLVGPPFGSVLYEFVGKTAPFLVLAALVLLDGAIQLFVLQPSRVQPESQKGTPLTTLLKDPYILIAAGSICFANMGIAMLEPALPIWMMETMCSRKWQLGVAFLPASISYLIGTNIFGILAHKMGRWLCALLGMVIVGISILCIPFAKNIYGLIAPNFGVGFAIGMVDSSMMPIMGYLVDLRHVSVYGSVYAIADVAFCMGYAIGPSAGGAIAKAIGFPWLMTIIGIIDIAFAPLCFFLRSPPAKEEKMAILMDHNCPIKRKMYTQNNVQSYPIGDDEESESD
Chain of human Raf-1 Proto-Oncogene, serine/threonine Kinase (RAF1), RAF1 (gene 5894) (P04049 whole entry, looked up): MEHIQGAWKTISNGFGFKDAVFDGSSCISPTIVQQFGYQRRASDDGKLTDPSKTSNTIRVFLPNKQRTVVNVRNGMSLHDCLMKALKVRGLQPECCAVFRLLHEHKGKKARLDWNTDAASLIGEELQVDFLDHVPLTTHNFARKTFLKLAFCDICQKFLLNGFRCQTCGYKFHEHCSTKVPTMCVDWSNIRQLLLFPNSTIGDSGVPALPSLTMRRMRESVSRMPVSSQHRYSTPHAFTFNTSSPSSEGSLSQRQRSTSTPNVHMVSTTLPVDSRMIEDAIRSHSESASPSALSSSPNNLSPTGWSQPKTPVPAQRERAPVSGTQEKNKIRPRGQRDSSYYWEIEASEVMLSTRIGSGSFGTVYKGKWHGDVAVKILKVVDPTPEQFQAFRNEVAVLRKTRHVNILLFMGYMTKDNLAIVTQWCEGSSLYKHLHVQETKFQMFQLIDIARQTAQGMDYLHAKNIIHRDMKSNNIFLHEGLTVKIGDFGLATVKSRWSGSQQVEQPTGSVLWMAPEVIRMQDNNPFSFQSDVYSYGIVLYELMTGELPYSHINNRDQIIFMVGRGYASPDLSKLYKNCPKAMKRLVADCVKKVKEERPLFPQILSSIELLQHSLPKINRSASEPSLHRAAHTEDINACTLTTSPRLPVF
Chain of human Phosphatase and Tensin Homolog (PTEN), PTEN (gene 5728) (P60484 whole entry, looked up): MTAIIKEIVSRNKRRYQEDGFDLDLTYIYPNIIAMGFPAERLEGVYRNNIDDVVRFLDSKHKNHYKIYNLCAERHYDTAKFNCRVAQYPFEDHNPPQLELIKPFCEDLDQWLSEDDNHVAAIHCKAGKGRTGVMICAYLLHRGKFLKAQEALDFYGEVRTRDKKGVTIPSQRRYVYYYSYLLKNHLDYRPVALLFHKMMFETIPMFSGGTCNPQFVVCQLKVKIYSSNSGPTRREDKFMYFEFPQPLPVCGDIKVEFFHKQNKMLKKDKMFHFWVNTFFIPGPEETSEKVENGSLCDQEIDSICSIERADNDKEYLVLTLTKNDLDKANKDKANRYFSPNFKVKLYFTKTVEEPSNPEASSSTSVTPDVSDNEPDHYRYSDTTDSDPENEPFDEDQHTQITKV
Chain of rat Acetylcholinesterase (AChE), Ache (gene 83817) (P37136 whole entry, looked up): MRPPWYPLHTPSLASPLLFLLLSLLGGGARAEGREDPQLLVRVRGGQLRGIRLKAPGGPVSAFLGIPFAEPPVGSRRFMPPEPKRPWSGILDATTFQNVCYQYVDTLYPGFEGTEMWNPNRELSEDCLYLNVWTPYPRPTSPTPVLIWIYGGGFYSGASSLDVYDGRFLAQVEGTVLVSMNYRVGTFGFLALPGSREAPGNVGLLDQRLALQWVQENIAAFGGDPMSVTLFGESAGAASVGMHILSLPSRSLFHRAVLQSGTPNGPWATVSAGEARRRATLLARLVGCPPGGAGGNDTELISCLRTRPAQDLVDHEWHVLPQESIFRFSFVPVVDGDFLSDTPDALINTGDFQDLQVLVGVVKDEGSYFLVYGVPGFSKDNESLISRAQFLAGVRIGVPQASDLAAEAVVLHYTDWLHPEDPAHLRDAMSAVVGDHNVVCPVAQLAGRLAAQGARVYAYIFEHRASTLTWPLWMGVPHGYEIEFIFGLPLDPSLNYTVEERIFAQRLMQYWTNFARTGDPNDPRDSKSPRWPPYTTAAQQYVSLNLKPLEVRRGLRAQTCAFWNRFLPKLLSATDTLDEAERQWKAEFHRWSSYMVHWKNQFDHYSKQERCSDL
Chain of rat Monoamine Oxidase, MAO-B, Central (MAOBC), Maob (gene 25750) (P19643 whole entry, looked up): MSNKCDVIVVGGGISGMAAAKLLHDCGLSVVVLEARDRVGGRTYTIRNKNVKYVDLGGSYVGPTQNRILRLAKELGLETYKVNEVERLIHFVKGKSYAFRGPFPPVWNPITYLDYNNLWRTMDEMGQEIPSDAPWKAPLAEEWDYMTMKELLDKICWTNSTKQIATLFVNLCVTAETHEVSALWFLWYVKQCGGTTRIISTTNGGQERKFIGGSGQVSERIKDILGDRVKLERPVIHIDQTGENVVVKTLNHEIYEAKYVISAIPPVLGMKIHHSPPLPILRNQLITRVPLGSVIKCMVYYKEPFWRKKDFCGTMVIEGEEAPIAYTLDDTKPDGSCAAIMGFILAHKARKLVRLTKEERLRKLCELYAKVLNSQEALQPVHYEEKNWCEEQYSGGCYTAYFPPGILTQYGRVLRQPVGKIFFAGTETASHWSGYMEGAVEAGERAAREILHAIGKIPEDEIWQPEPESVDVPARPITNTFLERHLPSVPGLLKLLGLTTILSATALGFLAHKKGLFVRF
Chain of human Neonicotinoid receptor (NNR), CHRNA2 (gene 1135) (Q15822 whole entry, looked up): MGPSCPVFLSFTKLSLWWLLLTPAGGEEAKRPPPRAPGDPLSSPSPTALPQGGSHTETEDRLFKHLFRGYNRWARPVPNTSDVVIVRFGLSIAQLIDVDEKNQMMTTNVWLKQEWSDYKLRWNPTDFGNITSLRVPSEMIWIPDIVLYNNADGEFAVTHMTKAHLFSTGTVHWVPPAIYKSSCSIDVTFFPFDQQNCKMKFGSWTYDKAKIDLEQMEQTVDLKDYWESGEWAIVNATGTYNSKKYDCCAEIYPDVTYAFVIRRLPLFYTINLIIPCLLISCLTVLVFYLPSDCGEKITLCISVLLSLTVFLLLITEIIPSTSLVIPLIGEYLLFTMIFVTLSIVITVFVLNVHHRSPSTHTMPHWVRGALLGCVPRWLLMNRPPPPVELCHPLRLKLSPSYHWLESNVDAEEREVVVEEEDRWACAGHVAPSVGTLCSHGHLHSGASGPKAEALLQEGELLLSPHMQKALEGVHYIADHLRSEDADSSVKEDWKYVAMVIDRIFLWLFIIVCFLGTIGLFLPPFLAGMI
Chain of Bile acid receptor (Homo sapiens) (Q96RI1 whole entry, looked up): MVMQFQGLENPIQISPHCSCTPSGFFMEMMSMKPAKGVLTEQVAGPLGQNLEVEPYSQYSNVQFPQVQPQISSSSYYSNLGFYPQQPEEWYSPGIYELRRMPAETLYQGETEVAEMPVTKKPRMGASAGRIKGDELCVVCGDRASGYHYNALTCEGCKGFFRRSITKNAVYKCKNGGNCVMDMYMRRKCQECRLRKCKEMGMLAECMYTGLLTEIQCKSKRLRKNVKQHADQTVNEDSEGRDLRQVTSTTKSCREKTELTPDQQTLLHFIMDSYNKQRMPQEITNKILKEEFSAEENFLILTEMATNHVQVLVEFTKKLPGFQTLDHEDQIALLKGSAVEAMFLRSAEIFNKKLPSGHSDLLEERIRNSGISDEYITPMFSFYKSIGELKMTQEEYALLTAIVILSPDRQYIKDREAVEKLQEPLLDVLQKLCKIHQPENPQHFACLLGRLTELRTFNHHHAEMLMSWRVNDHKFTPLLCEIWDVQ

Nc1nc2ncc(CNc3ccc(C(=O)N[C@@H](CCC(=O)O)C(=O)O)cc3)nc2c(=O)[nH]1
AC50 [1]: 15.8 µM (active)

CC(C)=CCC/C(C)=C\CO
outcome [2]: inactive

Nc1nc(N)c2nc(CNc3ccc(C(=O)N[C@@H](CCC(=O)O)C(=O)O)cc3)cnc2n1
AC50 [1]: 14.5 µM (active)
AC50 [3]: 38.7 µM (active)
AC50 [4]: 0.889 µM (active)
outcome [5]: inactive

Nc1ccc(S(=O)(=O)Nc2nccs2)cc1
outcome [6]: inactive
outcome [7]: inactive

NC(=O)NN=Cc1ccc([N+](=O)[O-])o1
AC50 [1]: 11.3 µM (active)

Cc1c(C(=O)O)c(O)cc2c1C(=O)c1c(O)c([C@@H]3O[C@H](CO)[C@@H](O)[C@H](O)[C@H]3O)c(O)c(O)c1C2=O
AC50 [1]: 11.7 µM (active)

COc1ccc(/C=C/S(=O)(=O)NC(=O)c2ccc(C)cc2Cl)cc1
outcome [8]: inactive

CCCC[C@H]1CN(CC2CCOCC2)C(=O)OC12CCN(C1(C)CCN(C(=O)c3c(C)ncnc3C)CC1)CC2
outcome [1]: inactive
outcome [9]: inactive

ClC1=C(Cl)C(Cl)(Cl)C(Cl)=C1Cl
AC50 [1]: 10.9 µM (active)

c1ccc2n[nH]nc2c1
outcome [10]: inactive
AC50 [11]: 25 µM (active)
outcome [11]: inactive

Nc1ccc(N)c([N+](=O)[O-])c1
outcome [2]: inactive

CCC(C)C(=O)OC (stereo not given)
outcome [6]: inactive

N#Cc1ccc(CC(=NNC(=O)Nc2ccc(OC(F)(F)F)cc2)c2cccc(C(F)(F)F)c2)cc1
outcome [6]: inactive

Cc1ccc(N)c([N+](=O)[O-])c1
AC50 [6]: 25 µM (active)
AC50 [4]: 8.62 µM (active)

CN(CCOc1ccc(CC2SC(=O)NC2=O)cc1)c1ccccn1 (stereo not given)
outcome [6]: inactive
AC50 [4]: 12.9 µM (active)

COc1ccc(CCN2CCC(Nc3nc4ccccc4n3Cc3ccc(F)cc3)CC2)cc1
outcome [6]: inactive

CC(C)CCO
outcome [1]: inactive

Cc1cc2c(cc1C(F)(F)F)N(C(=O)Nc1ccc(Oc3cccnc3C)nc1)CC2
AC50 [8]: 6.86 µM (active)

Nc1ccccc1N
AC50 [1]: 7.6 µM (active)

CCOC(=O)[C@H](C)O
outcome [6]: inactive

CCCCCCOCCO
outcome [1]: inactive

COC(=O)c1c(Cl)nn(C)c1S(=O)(=O)NC(=O)Nc1nc(OC)cc(OC)n1
outcome [8]: inactive

CC(C)c1cccc(C(C)C)c1
outcome [1]: inactive
outcome [12]: inactive

Cc1cc(SC2=C(O)C[C@@](CCc3ccc(N)cc3)(C(C)C)OC2=O)c(C(C)(C)C)cc1CO
outcome [3]: inactive
AC50 [13]: 13.1 µM (active)

CCC(C)(C)C1CCC(O)CC1 (stereo not given)
outcome [14]: inactive
outcome [15]: inactive

O=c1[nH]sc2ccccc12
AC50 [14]: 17 µM (active)

CCCCCCCCCCCC[N+](C)(C)C
AC50 [13]: 13.3 µM (active)

O=C(CCCCCCCCc1cccnc1)N1CCC(C=C(c2ccccc2)c2ccccc2)CC1
outcome [12]: inactive

CCCC(=O)OCCC(C)C
outcome [12]: inactive

CCn1nc(C)c2c1C(=O)NCC(c1ccc(O)cc1)=N2
outcome [16]: inactive

Cc1c(C)c2c(c(C)c1O)CCC(C)(COc1ccc(CC3SC(=O)NC3=O)cc1)O2 (stereo not given)
outcome [17]: inactive
outcome [15]: inactive

CCCCCCCCOC(=O)c1cc(O)c(O)c(O)c1
outcome [17]: inactive

O=C1c2c(O)ccc(Nc3ccc(CCO)cc3)c2C(=O)c2c([N+](=O)[O-])ccc(O)c21
outcome [7]: inactive

OCC(CO)(CBr)CBr
outcome [7]: inactive

Nc1ccc(Cl)c([N+](=O)[O-])c1
AC50 [4]: 12.8 µM (active)

CC=Cc1ccc(OC)c(OC)c1
AC50 [4]: 17.2 µM (active)

O=C1OC2(c3ccccc31)c1cc(I)c(O)c(I)c1Oc1c2cc(I)c(O)c1I
AC50 [4]: 0.828 µM (active)
